Data from PubChem BioAssay.
Unmarked numbers belong to inactive results. No rule for the calls is given here.

Target: Pantothenate synthetase (Mycobacterium tuberculosis (strain ATCC 25618 / H37Rv)) (UniProt P9WIL5)
Assay: Coupled enzyme confirmation of inhibitors against recombinant Mtb PanC (AID 375);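 also: 0% = full reaction with vehicle and 100% = no enzyme background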
Conditions: coupled enzyme assay; at 10 µM, stronger effect = higher value

Pantothenate synthetase (Mycobacterium tuberculosis (strain ATCC 25618 / H37Rv)), sequence (P9WIL5 whole entry, looked up): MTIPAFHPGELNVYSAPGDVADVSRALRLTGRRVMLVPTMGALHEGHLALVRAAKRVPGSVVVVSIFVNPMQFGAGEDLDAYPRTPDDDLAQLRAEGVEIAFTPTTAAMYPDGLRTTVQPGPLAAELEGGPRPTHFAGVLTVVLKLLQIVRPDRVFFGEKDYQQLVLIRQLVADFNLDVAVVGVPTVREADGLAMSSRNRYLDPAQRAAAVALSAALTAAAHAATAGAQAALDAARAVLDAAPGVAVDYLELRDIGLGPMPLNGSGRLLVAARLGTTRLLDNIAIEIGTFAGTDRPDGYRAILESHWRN

SMILES | inhibition [%]
COc1cc(OC)c(C2C(C#N)=C(N)OC3=C2C(=O)CC(C)(C)C3)cc1OC (stereo not drawn) | 1
Cc1ccccc1NC(=O)NCCCN1CCN(C2CCCCC2)CC1 | 0
COc1cc(C(=O)N2c3ccccc3CC2C)cc(OC)c1OC (stereo not drawn) | 0
Cc1cc(NC(=O)CSc2nc(CCC3CCCC3)nc3ccccc23)no1 | 3
O=S(=O)(Nc1ccc(Cc2ccncc2)cc1)N1CCCC1 | 0
Cc1ncoc1C(=O)Nc1ccccc1C(N)=O | 0
CCCCCOc1ccc(C2NC(=O)NC2=O)cc1 (stereo not drawn) | 0
CC(CCc1ccccc1)NCc1ccncc1 (stereo not drawn) | 5
COc1cc(NC(=O)C(C)Oc2ccccc2)c(C(=O)O)cc1OC (stereo not drawn) | 0
Cn1c(COc2ccc(Cl)cc2)nnc1SCC(=O)NC1CCCCC1 | 0
CC(C)OCCCNC(=O)c1cc2c(s1)CS(=O)(=O)C2 | 0
COc1ccc(C(=O)NCc2nnc(SCC(=O)Nc3cc(C)cc(C)c3)o2)cc1OC | 0
COc1ccc(OCCCC(=O)Nc2ccc3c(c2)OCCO3)cc1 | 4
CCOC(=O)N1CCN(S(=O)(=O)c2ccc(Br)s2)CC1 | 11
O=C(Nc1c(-c2ccccc2)nc2ccccn12)c1ccco1 | 0
N[C@@H](Cc1ccc(O)c(I)c1)C(=O)O | 6
O=C(Nc1ccc(Cc2ccc(NC(=O)N3CCOCC3)cc2)cc1)N1CCOCC1 | 2
CCOC(=O)N1CCN(c2c(N3CCc4ccccc4C3)c(=O)c2=O)CC1 | 0
